Binding signal data for one sequence are collected here from PMC7862700, “An all-to-all approach to the identification of sequence-specific readers for epigenetic DNA modifications on cytosine”.

What all share (experiment): DAPPL (digital affinity profiling via proximity ligation, sequencing); 10 mM Tris-HCl pH 7.5, 50 mM NaCl, 1 mM DTT, 4% glycerol, room temperature, 30 min; GST-TFs on glutathione beads, 16-mer random dsDNA library, 0.1% formaldehyde crosslink after washing; high values mean tight binding
For one assay, the target named is T1, FEV (Homo sapiens, UniProt Q99581 1-238).
T1 sequence: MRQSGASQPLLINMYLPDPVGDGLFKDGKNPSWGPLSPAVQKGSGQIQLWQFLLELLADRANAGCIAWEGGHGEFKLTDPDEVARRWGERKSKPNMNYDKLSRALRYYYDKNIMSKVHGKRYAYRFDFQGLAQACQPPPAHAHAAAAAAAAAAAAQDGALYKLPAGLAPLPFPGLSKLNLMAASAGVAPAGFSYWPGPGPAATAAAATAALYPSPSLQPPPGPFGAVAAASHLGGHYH
Conditions: protein: recombinant; tags: N-terminal GST; dsDNA, one strand shown. An outline of the steps: (§1)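 Binding signal is each hexamer's read frequency for a factor divided by its frequency in the tag-only sample. The factors were GST-fused human transcription factors from yeast, captured on glutathione beads, DNA-barcoded and pooled with that sample. Pools were incubated with 200 nmole of a random double-stranded 16-mer DNA library in Tris/NaCl/DTT/glycerol buffer at room temperature for 30 min, then washed, crosslinked with 0.1% formaldehyde, proximity-ligated with BsaI/T4 ligase (1 h, 37 °C), PCR-amplified and sequenced on an Illumina NextSeq500.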

In a further assay the target is ETV5 (Homo sapiens, UniProt P41161 1-510). The note with it: protein: recombinant; tags: N-terminal GST; dsDNA, one strand shown. Summed up: as §1
Sequence of ETV5 (P41161 whole entry): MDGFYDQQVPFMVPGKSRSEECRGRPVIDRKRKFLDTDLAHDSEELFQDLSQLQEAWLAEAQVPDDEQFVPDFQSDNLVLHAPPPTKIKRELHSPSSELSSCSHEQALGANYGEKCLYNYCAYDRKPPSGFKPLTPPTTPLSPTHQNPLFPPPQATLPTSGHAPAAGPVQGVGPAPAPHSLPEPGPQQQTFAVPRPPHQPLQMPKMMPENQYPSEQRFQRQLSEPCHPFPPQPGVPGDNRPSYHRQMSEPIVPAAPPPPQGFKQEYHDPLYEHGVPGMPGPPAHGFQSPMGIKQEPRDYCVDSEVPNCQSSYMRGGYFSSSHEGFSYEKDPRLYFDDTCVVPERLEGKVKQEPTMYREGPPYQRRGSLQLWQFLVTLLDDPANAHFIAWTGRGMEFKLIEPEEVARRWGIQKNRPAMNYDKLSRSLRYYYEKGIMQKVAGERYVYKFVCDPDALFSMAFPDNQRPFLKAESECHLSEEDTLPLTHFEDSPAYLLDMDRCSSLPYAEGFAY
The target of a further assay is HSF1 (Homo sapiens, UniProt Q00613 1-529). Conditions: protein: recombinant; tags: N-terminal GST; chain copies: 3; dsDNA, one strand shown. Summed up: as §1
Sequence of HSF1 (Q00613 whole entry): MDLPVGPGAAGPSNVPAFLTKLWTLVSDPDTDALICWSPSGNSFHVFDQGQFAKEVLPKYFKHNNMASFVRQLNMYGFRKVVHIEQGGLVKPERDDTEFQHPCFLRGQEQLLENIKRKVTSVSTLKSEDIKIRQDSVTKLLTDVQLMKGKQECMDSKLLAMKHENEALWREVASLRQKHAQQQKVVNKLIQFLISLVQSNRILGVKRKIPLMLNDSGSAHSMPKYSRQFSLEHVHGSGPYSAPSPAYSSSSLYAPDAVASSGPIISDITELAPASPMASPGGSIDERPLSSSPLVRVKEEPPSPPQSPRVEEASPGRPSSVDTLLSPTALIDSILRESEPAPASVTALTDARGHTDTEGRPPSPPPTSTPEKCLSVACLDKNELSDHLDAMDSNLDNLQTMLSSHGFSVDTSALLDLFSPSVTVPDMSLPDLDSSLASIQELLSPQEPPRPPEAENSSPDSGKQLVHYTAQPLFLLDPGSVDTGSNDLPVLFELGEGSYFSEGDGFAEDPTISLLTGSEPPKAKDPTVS
The target in the next assay is T2, SPIC (Homo sapiens, UniProt Q8N5J4 1-248).
T2 sequence: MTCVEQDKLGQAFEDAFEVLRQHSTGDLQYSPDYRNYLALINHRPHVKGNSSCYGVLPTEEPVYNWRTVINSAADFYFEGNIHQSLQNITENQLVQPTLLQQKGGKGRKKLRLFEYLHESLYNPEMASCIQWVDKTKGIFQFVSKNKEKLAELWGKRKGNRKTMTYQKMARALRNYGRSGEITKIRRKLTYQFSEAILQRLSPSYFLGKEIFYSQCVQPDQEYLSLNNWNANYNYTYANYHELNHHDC
The note with it: protein: recombinant; tags: N-terminal GST; dsDNA, one strand shown. Summed up:
as §1

In another assay the target is ELF4 (Homo sapiens, UniProt Q99607 1-663). The note with it: protein: recombinant; tags: N-terminal GST; dsDNA, one strand shown. An outline of the steps: as §1
Sequence of ELF4 (Q99607 whole entry): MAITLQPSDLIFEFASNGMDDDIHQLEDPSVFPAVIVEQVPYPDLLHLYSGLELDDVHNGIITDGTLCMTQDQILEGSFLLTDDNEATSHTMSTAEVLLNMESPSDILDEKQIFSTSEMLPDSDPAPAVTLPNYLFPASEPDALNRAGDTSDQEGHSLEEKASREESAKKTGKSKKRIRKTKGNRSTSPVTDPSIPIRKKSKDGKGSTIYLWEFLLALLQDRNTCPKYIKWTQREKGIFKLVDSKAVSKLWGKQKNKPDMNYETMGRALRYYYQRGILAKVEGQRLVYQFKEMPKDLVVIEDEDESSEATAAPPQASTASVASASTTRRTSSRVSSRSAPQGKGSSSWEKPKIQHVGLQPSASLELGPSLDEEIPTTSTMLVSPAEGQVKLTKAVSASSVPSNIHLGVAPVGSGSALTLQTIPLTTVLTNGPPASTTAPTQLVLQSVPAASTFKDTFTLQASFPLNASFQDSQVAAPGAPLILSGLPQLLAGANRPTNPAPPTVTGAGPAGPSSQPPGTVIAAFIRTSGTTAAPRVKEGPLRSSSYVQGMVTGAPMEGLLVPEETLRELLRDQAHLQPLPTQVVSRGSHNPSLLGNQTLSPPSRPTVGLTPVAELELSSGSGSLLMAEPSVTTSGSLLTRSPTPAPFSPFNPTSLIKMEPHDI
A further assay has as its target T3, ELK4 (Homo sapiens, UniProt P28324-2 1-405).
T3 sequence: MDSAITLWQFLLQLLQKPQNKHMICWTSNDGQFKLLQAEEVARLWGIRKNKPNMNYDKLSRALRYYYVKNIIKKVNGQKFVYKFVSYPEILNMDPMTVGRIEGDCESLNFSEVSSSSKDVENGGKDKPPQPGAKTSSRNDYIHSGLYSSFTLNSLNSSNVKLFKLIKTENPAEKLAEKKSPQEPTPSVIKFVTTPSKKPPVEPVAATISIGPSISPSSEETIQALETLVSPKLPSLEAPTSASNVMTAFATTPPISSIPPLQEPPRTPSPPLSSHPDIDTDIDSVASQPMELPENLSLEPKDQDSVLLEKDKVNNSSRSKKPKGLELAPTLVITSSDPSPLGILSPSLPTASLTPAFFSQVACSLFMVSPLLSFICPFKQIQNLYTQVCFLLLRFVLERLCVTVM
Conditions: protein: recombinant; tags: N-terminal GST; dsDNA, one strand shown. Summed up:
as §1

The target of a further assay is T4, ETV2 (Homo sapiens, UniProt O00321 1-342).
T4 sequence: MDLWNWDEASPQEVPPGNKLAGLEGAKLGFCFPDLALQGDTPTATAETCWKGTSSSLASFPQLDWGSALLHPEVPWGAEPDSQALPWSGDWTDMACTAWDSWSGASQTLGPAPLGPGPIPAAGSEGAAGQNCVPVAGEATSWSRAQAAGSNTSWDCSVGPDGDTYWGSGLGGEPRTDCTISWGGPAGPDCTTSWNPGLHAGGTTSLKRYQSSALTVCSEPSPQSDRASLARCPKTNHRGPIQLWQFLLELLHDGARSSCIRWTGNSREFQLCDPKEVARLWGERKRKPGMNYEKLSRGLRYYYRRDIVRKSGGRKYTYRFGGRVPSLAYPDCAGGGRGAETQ
Conditions: protein: recombinant; tags: N-terminal GST; dsDNA, one strand shown. An outline of the steps:
as §1

A further assay deals with T5, ELF3 (Homo sapiens, UniProt P78545 1-371).
T5 sequence: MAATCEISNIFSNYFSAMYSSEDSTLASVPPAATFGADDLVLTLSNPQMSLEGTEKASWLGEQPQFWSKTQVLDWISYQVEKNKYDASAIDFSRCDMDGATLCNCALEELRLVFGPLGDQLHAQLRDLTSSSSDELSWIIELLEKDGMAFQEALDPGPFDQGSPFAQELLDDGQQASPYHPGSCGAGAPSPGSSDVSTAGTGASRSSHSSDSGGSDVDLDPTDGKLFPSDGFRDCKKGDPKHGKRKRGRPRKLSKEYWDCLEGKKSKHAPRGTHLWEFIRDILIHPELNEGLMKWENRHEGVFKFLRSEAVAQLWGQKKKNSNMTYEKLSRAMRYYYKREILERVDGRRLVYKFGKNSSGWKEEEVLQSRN
Conditions: protein: recombinant; tags: N-terminal GST; dsDNA, one strand shown. Summed up: as §1

A further assay addresses CRX (Homo sapiens, UniProt O43186 1-299). Conditions: protein: recombinant; tags: N-terminal GST; dsDNA, one strand shown. An outline of the steps:
as §1

A further assay deals with ETV1 (Homo sapiens, UniProt P50549 1-477). The note with it: protein: recombinant; tags: N-terminal GST; dsDNA, one strand shown. An outline of the steps: as §1
Sequence of ETV1 (P50549 whole entry): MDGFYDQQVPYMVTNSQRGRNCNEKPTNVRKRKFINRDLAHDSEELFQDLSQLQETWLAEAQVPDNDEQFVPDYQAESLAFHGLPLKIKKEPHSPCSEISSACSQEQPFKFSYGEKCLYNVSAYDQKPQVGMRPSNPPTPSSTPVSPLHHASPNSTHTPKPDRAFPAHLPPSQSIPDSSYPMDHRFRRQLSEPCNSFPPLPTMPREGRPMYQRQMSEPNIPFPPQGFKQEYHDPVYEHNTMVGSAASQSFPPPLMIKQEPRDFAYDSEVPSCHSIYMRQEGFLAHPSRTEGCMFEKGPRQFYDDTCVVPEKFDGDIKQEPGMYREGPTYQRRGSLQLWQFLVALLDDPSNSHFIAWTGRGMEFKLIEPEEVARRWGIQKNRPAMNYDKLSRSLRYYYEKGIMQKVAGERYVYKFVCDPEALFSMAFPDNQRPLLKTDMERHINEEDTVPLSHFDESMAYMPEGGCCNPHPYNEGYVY
A further assay addresses T6, ERF (Homo sapiens, UniProt P50548 1-548).
T6 sequence: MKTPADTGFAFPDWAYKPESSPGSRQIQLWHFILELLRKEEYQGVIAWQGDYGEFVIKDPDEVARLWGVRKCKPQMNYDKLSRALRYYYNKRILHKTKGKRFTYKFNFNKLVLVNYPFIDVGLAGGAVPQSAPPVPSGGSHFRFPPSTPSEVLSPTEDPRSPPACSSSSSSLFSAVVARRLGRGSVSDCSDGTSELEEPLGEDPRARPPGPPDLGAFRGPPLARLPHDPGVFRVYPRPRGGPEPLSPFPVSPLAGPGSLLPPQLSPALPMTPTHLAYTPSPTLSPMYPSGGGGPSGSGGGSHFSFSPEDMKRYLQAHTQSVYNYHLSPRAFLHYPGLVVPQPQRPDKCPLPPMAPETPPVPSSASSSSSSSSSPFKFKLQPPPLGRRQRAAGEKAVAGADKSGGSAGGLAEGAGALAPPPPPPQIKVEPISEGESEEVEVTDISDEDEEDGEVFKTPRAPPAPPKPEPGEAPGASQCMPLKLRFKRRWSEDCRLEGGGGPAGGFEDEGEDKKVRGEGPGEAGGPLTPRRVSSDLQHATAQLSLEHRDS
The note with it: protein: recombinant; tags: N-terminal GST; dsDNA, one strand shown. Summed up: as §1

A further assay addresses T7, ETV3L (Homo sapiens, UniProt Q6ZN32 1-361).
T7 sequence: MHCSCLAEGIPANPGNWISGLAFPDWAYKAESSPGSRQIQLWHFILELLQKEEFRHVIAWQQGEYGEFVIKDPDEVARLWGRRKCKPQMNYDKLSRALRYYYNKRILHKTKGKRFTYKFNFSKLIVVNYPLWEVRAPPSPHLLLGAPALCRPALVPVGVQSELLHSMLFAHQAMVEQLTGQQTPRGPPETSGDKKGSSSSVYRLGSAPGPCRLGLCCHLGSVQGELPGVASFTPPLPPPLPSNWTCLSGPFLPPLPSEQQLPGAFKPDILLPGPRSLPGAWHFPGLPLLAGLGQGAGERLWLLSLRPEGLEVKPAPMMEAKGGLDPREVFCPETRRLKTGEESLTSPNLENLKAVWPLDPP
The note with it: protein: recombinant; tags: N-terminal GST; dsDNA, one strand shown. An outline of the steps:
as §1

In the next assay the target is T8, ETS2 (Homo sapiens, UniProt P15036 1-469).
T8 sequence: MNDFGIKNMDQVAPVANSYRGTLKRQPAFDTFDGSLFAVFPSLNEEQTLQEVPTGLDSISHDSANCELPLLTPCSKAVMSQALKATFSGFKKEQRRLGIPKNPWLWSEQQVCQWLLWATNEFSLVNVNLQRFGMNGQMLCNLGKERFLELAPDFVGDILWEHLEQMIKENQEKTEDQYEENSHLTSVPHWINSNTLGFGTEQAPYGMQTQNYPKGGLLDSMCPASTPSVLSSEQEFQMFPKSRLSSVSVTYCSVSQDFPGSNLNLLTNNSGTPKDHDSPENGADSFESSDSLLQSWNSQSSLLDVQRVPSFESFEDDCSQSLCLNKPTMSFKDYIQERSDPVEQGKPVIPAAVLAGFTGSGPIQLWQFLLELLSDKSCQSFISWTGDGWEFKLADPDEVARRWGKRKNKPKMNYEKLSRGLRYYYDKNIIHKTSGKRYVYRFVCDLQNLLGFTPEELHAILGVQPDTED
The note with it: protein: recombinant; tags: N-terminal GST; dsDNA, one strand shown. An outline of the steps:
as §1

The next assay concerns the target T9, SPDEF (Homo sapiens, UniProt O95238 1-335).
T9 sequence: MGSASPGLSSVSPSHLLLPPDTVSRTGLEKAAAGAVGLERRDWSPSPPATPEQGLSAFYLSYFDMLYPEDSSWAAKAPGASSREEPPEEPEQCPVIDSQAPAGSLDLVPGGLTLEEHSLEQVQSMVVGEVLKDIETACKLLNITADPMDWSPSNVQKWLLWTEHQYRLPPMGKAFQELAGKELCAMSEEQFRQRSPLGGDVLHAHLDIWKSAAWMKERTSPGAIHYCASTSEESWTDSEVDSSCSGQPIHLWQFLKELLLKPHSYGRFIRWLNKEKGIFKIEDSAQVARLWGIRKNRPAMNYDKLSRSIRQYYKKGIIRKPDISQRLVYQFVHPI
The note with it: protein: recombinant; tags: N-terminal GST; dsDNA, one strand shown. Summed up: as §1

Another assay deals with T10, ETV7 (Homo sapiens, UniProt Q9Y603 1-341).
T10 sequence: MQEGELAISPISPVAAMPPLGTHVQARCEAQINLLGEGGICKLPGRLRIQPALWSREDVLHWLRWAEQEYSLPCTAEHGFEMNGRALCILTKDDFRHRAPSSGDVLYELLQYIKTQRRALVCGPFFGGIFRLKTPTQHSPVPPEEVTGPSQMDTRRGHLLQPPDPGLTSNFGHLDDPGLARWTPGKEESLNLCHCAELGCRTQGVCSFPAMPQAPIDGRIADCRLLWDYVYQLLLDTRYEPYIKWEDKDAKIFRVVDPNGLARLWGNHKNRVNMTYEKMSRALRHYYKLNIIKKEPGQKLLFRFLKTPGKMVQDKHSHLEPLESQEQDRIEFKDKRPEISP
The note with it: protein: recombinant; tags: N-terminal GST; dsDNA, one strand shown. An outline of the steps: as §1

A further assay has as its target T11, ELF5 (Homo sapiens, UniProt Q9UKW6-2 1-255).
T11 sequence: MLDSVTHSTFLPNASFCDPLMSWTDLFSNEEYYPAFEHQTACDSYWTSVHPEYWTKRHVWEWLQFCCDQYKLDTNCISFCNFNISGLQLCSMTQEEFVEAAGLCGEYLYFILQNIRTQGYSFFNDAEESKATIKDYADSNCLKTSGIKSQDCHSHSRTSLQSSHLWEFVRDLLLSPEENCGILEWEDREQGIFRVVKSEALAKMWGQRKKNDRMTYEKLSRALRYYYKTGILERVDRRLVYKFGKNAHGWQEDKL
The note with it: protein: recombinant; tags: N-terminal GST; dsDNA, one strand shown. An outline of the steps: as §1

The target of the next assay is T12, ETV3 (Homo sapiens, UniProt P41162-2 1-143).
T12 sequence: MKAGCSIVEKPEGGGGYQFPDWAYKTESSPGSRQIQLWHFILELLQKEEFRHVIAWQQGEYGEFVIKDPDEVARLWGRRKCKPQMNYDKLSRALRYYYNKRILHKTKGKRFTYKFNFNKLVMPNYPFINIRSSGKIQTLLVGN
The note with it: protein: recombinant; tags: N-terminal GST; dsDNA, one strand shown. Summed up: as §1

A further assay concerns the target ETV6 (Homo sapiens, UniProt P41212 1-452). Conditions: protein: recombinant; tags: N-terminal GST; dsDNA, one strand shown. Summed up:
as §1

Sequence of ETV6 (P41212 whole entry): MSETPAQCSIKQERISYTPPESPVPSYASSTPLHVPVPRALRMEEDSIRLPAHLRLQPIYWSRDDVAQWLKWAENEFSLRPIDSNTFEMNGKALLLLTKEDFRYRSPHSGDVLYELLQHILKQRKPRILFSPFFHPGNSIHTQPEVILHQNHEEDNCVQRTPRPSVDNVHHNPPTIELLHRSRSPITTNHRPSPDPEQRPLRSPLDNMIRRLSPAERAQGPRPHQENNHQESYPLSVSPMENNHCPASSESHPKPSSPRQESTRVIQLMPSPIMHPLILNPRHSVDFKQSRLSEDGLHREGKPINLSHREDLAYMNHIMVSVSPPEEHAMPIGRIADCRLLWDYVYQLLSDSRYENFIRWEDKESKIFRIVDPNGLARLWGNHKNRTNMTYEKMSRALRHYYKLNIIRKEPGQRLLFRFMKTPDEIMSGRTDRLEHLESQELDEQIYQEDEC
Sequence of CRX (O43186 whole entry): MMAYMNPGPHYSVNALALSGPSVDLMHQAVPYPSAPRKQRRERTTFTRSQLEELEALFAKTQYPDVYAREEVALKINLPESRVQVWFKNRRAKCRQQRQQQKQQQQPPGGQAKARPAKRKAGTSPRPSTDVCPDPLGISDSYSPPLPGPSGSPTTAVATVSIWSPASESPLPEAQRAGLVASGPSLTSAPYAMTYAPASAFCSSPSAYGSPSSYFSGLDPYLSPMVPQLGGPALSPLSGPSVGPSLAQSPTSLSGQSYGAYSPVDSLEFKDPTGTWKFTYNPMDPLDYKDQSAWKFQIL

As for CACAAG, the binding signal is 1.08 fold enrichment (6-mer frequency, TF over GST control) in the assay with FEV; 1.13 fold enrichment (6-mer frequency, TF over GST control) with ETV5; 1.06 fold enrichment (6-mer frequency, TF over GST control) with HSF1; 1.09 fold enrichment (6-mer frequency, TF over GST control) with SPIC; 1.2 fold enrichment (6-mer frequency, TF over GST control) in the assay with ELF4; 1.07 fold enrichment (6-mer frequency, TF over GST control) with ELK4. In addition, the binding signal with ETV2 is 1.11 fold enrichment (6-mer frequency, TF over GST control); with ELF3, 1.17 fold enrichment (6-mer frequency, TF over GST control); with CRX it was 1.01 fold enrichment (6-mer frequency, TF over GST control); with ETV1, 1.18 fold enrichment (6-mer frequency, TF over GST control); with ERF, 1.13 fold enrichment (6-mer frequency, TF over GST control); with ETV3L, 1.16 fold enrichment (6-mer frequency, TF over GST control). The binding signal in the assay with ETS2 is 1.22 fold enrichment (6-mer frequency, TF over GST control); in the assay with SPDEF, 1.07 fold enrichment (6-mer frequency, TF over GST control); with ETV7, 1.05 fold enrichment (6-mer frequency, TF over GST control); in the assay with ELF5, 1.11 fold enrichment (6-mer frequency, TF over GST control); with ETV3, 1.16 fold enrichment (6-mer frequency, TF over GST control); with ETV6 it was 1.14 fold enrichment (6-mer frequency, TF over GST control).
